Inconclusive results are not listed. The source made the active and inactive calls. Unless noted, calls follow the shape of the dose curve; as a rule, active = well fitted cell-killing curve with a large enough effect; inconclusive = small, poorly fitted or top-dose-only effect, or effect the other way; inactive = no such curve, though single readings can be large or run the other way.
Legend:
[1] = Quantitative High-Throughput drug screen in 47 multiple myeloma cell lines against the NCATS MIPE library collection: KMS28PE_JCRB cell viability assay (AID 1918983); also: nearly all actives have a fitted effect of over 35% in size
Outline: (§1)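 ATP-based CellTiter-Glo luminescence after 48 h drug exposure (37 °C, 5% CO2) of 500 myeloma cells per well. DMSO-only wells set 100% viability, media-only wells 0%; MIPE 4.0 library added by pin tool.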

[2] = Quantitative High-Throughput drug screen in 47 multiple myeloma cell lines against the NCATS MIPE library collection: L363_DSMZ cell viability assay (AID 1918984); also: nearly all actives have a fitted effect of over 40% in size
Outline: as §1

[3] = Quantitative High-Throughput drug screen in 47 multiple myeloma cell lines against the NCATS MIPE library collection: KMS34_JCRB cell viability assay (AID 1918985); also: nearly all actives have a fitted effect of over 40% in size
Outline: as §1

[4] = Quantitative High-Throughput drug screen in 47 multiple myeloma cell lines against the NCATS MIPE library collection: OCIMY5_PLB cell viability assay (AID 1918988); also: nearly all actives have a fitted effect of over 65% in size
Outline: as §1

[5] = Quantitative High-Throughput drug screen in 47 multiple myeloma cell lines against the NCATS MIPE library collection: OPM1_PLB cell viability assay (AID 1918989); also: nearly all actives have a fitted effect of over 40% in size
Outline: as §1

[6] = Quantitative High-Throughput drug screen in 47 multiple myeloma cell lines against the NCATS MIPE library collection: SKMM1_PLB cell viability assay (AID 1919863); details: SKMM1 myeloma viability, CellTiter-Glo ATP, 48 h; viability: stronger effect = lower value; also: nearly all actives have a fitted effect of over 35% in size
Outline: as §1

[7] = Quantitative High-Throughput drug screen in 47 multiple myeloma cell lines against the NCATS MIPE library collection: XG1_PLB cell viability assay (AID 1919866); also: nearly all actives have a fitted effect of over 35% in size
Outline: as §1

[8] = Quantitative High-Throughput drug screen in 47 multiple myeloma cell lines against the NCATS MIPE library collection: VP6_DJ cell viability assay (AID 1919867); also: nearly all actives have a fitted effect of over 40% in size
Outline: as §1

[9] = Quantitative High-Throughput drug screen in 47 multiple myeloma cell lines against the NCATS MIPE library collection: UTMC2_PLB cell viability assay (AID 1919868); details: CellTiter-Glo ATP luminescence, 48 h; viability (% of DMSO control): at 45.8 µM (top of the series) unless noted; also: nearly all actives have a fitted effect of over 55% in size
Outline: as §1

[10] = Quantitative High-Throughput drug screen in 47 multiple myeloma cell lines against the NCATS MIPE library collection: PE2_PLB cell viability assay (AID 1919869); also: nearly all actives have a fitted effect of over 35% in size
Outline: as §1

[11] = Quantitative High-Throughput drug screen in 47 multiple myeloma cell lines against the NCATS MIPE library collection: PCM6_Riken cell viability assay (AID 1919870); also: nearly all actives have a fitted effect of over 30% in size
Outline: as §1

[12] = Quantitative High-Throughput drug screen in 47 multiple myeloma cell lines against the NCATS MIPE library collection: RPMI8226_ATCC cell viability assay (AID 1919871); also: nearly all actives have a fitted effect of over 30% in size
Outline: as §1

[13] = Quantitative High-Throughput drug screen in 47 multiple myeloma cell lines against the NCATS MIPE library collection: OPM2_DSMZ cell viability assay (AID 1919872); also: nearly all actives have a fitted effect of over 30% in size
Outline: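 Viability readout: CellTiter-Glo luminescence following 5 min room-temperature incubation with reagent. Prior exposure: 48 h, 37C, humidified 5% CO2, 500 cells per well.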

[14] = Quantitative High-Throughput drug screen in 47 multiple myeloma cell lines against the NCATS MIPE library collection: KMS11_JCRBsus cell viability assay (AID 1919873); also: nearly all actives have a fitted effect of over 50% in size
Outline: as §1

[15] = Quantitative High-Throughput drug screen in 47 multiple myeloma cell lines against the NCATS MIPE library collection: KMS28BM_JCRB cell viability assay (AID 1919874); also: nearly all actives have a fitted effect of over 35% in size
Outline: as §1

[16] = qHTS drug screen for cell cycle checkpoint inhibitors in PARPi-resistant BRCA-mutant ovarian cancer cell lines. (AID 1963452; calls by dose curve); details: PEO1/OlaR viability, CellTiter-Glo luminescence, 96 h; for Z-AUC: stronger effect = lower value
Outline: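 PEO1, PEO4 and PEO1/OlaR ovarian cancer cells, 600 per well, exposed 96 h at 37C to a dilution series. Viability read by CellTiter-Glo luminescence, normalized to DMSO and empty wells; activity summarized as Z-AUC.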

[17] = qHTS for identification of novel therapeutic agents for treatment of microphthalmiaassociated transcription factor (MiT) renal cell carcinoma (RCC) (AID 1963991; calls by dose curve); details: CellTiter-Glo, 48 h; for z-score: stronger effect = lower value
Outline: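 Three TFE3-fusion RCC lines (UOK109, UOK124, UOK145), 500 cells/well in complete medium, were treated with MIPE 4.0 compounds for 48 hours at 37 C. Viability was by CellTiter-Glo luminescence, normalized to DMSO (100%) and empty wells (0%); curves fitted over 11 concentrations.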

[18] = Quantitative High-Throughput drug screen in 47 multiple myeloma cell lines against the NCATS MIPE library collection: OCIMY7_PLB cell viability assay (AID 1918987); also: nearly all actives have a fitted effect of over 65% in size
Outline: as §1

[19] = Quantitative High-Throughput drug screen in 47 multiple myeloma cell lines against the NCATS MIPE library collection: U266_ATCC cell viability assay (AID 1919864); also: nearly all actives have a fitted effect of over 35% in size
Outline: as §1

[20] = Quantitative High-Throughput drug screen in 47 multiple myeloma cell lines against the NCATS MIPE library collection: XG6_PLB cell viability assay (AID 1919865); also: nearly all actives have a fitted effect of over 40% in size
Outline: as §1

[21] = measured here: PEO1 parental Z-AUC
[22] = TFE3-RCC UOK109 viability, measured here: UOK109 Z-AUC
[23] = TFE3-RCC viability, measured here: UOK124 Z-AUC
[24] = TFE3-RCC viability, measured here: UOK145 Z-AUC
Potency is read from the fitted curve at half-maximal effect.

C=CCn1c(=O)c2cnc(Nc3ccc(N4CCN(C)CC4)cc3)nc2n1-c1cccc(C(C)(C)O)n1
active: Potency [1] 590 nM | Potency [2] 83.3 nM | Potency [3] 14.8 nM | Potency [4] 332 nM | Potency [5] 590 nM | Potency [6] 469 nM | Potency [7] 166 nM | Potency [8] 372 nM | Potency [9] 148 nM | Potency [10] 235 nM | Potency [11] 469 nM | Potency [12] 2350 nM | Potency [13] 1180 nM | Potency [14] 264 nM | Potency [15] 418 nM | Potency [16] 138 nM | Potency ([17]; TFE3-RCC UOK109 viability, active = Z-AUC below -0.8 in all three lines) 235 nM
-1.42: Z-AUC ([16]; measured here: PEO4 Z-AUC)
-1.89: z-score [17, 22]
-2.1: z-score [17, 24]
-1.72: z-score [17, 23]
-1.63: Z-AUC [16, 21]

CC1(C)CC(=O)c2c(C(F)(F)F)nn(-c3ccc(C(N)=O)c(NC4CCC(OC(=O)CN)CC4)c3)c2C1 (stereo not drawn)
-0.877: Z-AUC [16, 21]
-0.312: Z-AUC ([16]; measured here: PEO4 Z-AUC)
inactive: Z-AUC [16] -1.29
active: Potency [1] 235 nM | Potency [2] 83.3 nM | Potency [18] 83.3 nM | Potency [4] 187 nM | Potency [5] 166 nM | Potency [6] 264 nM | Potency [19] 166 nM | Potency [20] 296 nM | Potency [7] 83.3 nM | Potency [8] 166 nM | Potency [9] 209 nM | Potency [10] 209 nM | Potency [11] 74.3 nM | Potency [13] 296 nM | Potency [14] 118 nM | Potency [15] 187 nM

O=C(O)CCCc1c[nH]c2ccccc12
0.701: z-score [17, 23]
0.654: z-score [17, 24]
0.6: Z-AUC ([16]; measured here: PEO4 Z-AUC)
active: Potency [8] 26400 nM
0.661: Z-AUC [16, 21]
0.907: z-score [17, 22]
inactive: Potency [1] | Potency [2] | Potency [3] | Potency [5] | viability [6] 113% | Potency [19] | Potency [10] | Potency [15] | Z-AUC [16] 0.341

CCCNC(=O)Nc1ccc(Oc2ncnc3cc(OC)c(OC)cc23)cc1Cl
-1.33: z-score [17, 23]
inactive: Potency [1] | Potency [2] | Potency [3] | Potency [5] | viability [6] 116% | Potency [20] | Potency [7] | Potency [9] | Potency [10] | Potency [11] | Potency [13] | Z-AUC [16] -0.498
-0.00236: Z-AUC [16, 21]
-0.53: Z-AUC ([16]; measured here: PEO4 Z-AUC)
0.0793: z-score [17, 22]
-0.496: z-score [17, 24]

O=C(O)CO.[NH2-].[NH2-].[Pt+2]
1.18: z-score [17, 24]
inactive: Potency [1] | Potency [2] | Potency [3] | Potency [5] | Potency [20] | Potency [7] | Potency [8] | Potency [10] | Potency [11] | Potency [12] | Potency [14] | Potency [15]
1.56: z-score [17, 23]
0.642: z-score [17, 22]

CC(C)c1ccccc1Cc1cc(C(=O)Nc2ccc(S(=O)(=O)c3ccccc3C(C)(C)C)cc2)c(O)c(O)c1O
active: Potency [1] 16600 nM | Potency [18] 4690 nM | Potency [4] 4690 nM | Potency [5] 9350 nM | Potency [6] 13200 nM | Potency [19] 13200 nM | Potency [20] 7430 nM | Potency [7] 3720 nM | Potency [8] 5260 nM | Potency [9] 4690 nM | Potency [11] 7430 nM | Potency [14] 5260 nM | Potency [15] 10500 nM
0.393: Z-AUC [16, 21]
inactive: Potency [2] | Z-AUC [16] 0.413
0.535: Z-AUC ([16]; measured here: PEO4 Z-AUC)

CN1c2cc(O)c(N=NC(N)=O)cc2CC1S(=O)(=O)O (stereo not drawn)
0.697: z-score [17, 23]
active: Potency [13] 14800 nM
0.359: z-score [17, 22]
0.51: z-score [17, 24]
inactive: Potency [1] | Potency [2] | Potency [3] | Potency [4] | Potency [5] | Potency [8] | Potency [10] | Potency [11] | Potency [12] | Potency [14] | Potency [15]

Nc1nc(Nc2ccc(S(N)(=O)=O)cc2)nn1C(=O)c1c(F)cccc1F
active: Potency [1] 8330 nM | Potency [2] 2960 nM | Potency [18] 3320 nM | Potency [4] 7430 nM | Potency [5] 7430 nM | Potency [6] 10500 nM | Potency [19] 7430 nM | Potency [20] 2350 nM | Potency [8] 5260 nM | Potency [11] 1870 nM | Potency [12] 18700 nM | Potency [13] 14800 nM | Potency [14] 7430 nM
inactive: Z-AUC [16] 0.423
-0.334: Z-AUC [16, 21]
-0.463: Z-AUC ([16]; measured here: PEO4 Z-AUC)

CC1(O)CC(c2nc(-c3ccc4ccc(-c5ccccc5)nc4c3)c3c(N)nccn23)C1 (stereo not drawn)
-1.72: Z-AUC ([16]; measured here: PEO4 Z-AUC)
inactive: Z-AUC [16] -2.04
active: Potency [1] 264 nM | Potency [2] 662 nM | Potency [3] 590 nM | Potency [4] 235 nM | Potency [5] 18700 nM | Potency [20] 5260 nM | Potency [8] 166 nM | Potency [9] 166 nM | Potency [10] 1660 nM | Potency [11] 14800 nM | Potency [12] 235 nM | Potency [13] 18700 nM | Potency [14] 187 nM | Potency [15] 148 nM
-0.993: Z-AUC [16, 21]

Source: PubChem BioAssay (NCATS)
